The test system of assay [1] is Human papillomavirus type 1a protein E7 (residues 44-93). The assay can be described thus: HPV1a E7 fragment binders on microarrays, primary screen, biochemical, small-molecule microarray, residues 44-93, 635 nm fluorescence (AID 1108).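 Note: E7 fragment applied at 1 µg/mL in TBST for 1 h at 4 C; score combines spot fluorescence with its signal to noise ratio.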 As to conditions: small-molecule microarray binding, fluorescence 635 nm; higher = more signal.
Assay [2] in a line: modulators of HCV replicon luciferase signal, primary screen, HCV replication inhibitor project, Huh7 cells, luciferase reporter (AID 1109).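 Note: huh7 hepatoma cells harbouring a luciferase neomycin HCV replicon reporter; luciferase luminescence as measure of HCV replicon replication; test concentration not given here.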 The conditions noted are these: 48 h, higher = more signal. For orientation: A replicon is a self-replicating genome or part of one, used to study replication in cells.
In assay [3] the target is Left-right determination factor 2 (Homo sapiens) (UniProt O00292). The assay can be described thus: LEFTY2 binders on small-molecule microarrays, primary screen, biochemical, small-molecule microarray, 635 nm fluorescence scan (AID 1110). As to conditions: LEFTY2 binding, higher = more signal.
Chain of Left-right determination factor 2 (Homo sapiens) (O00292 whole entry, looked up): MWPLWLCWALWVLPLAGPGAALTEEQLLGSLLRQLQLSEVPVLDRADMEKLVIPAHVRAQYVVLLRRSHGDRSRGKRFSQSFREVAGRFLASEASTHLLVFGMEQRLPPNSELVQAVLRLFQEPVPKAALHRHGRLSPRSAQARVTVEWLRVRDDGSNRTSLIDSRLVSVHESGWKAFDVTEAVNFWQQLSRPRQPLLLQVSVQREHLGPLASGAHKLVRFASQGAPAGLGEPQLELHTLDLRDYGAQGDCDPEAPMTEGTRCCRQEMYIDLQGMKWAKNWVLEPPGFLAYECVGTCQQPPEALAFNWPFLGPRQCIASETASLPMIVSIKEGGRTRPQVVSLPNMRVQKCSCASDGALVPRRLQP
Assay [4] deals with Calmodulin-1 (Homo sapiens) (UniProt P0DP23). The assay can be described thus: CALM1 binders on microarrays, EGTA buffer, profiling panel, biochemical, small-molecule microarray, Cy5-labelled CALM1 (AID 1111).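 Note: labelled calmodulin applied in Tris saline Tween buffer holding calcium plus EGTA and DTT.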 As to conditions: Cy5-CALM1 binding fluorescence, higher = more signal.
For assay [5] the target is unchanged. The assay can be described thus: calcium-bound CALM1 binders on microarrays, profiling panel, artefact control for SMM control-protein annotation, biochemical, small-molecule microarray, Cy5-labelled CALM1, plus calcium (AID 1112).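 Note: score merges spot fluorescence with signal to noise from triplicate slides.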 As to conditions: Cy5-CALM1 binding fluorescence, higher = more signal.
The nature of assay [6]: small-molecule microarray binders of probe aWnt5a, primary screen, biochemical, biotinylated probe, 635/667 nm fluorescence (AID 1113).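 Note: score merges 667 nm fluorescence intensity with signal-to-noise per printed feature.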 The conditions noted are these: higher = more signal.
A short description of assay [7]: small-molecule microarray binders of probe aShh, primary screen, biochemical, biotinylated probe, 635/667 nm fluorescence (AID 1114).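 Note: probe is biotin-labelled aShh protein from a stem cell growth factor screen; measures binding of labelled protein to compounds printed on the slide; score merges feature fluorescence at 667 nm with signal-to-noise.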 As to conditions: higher = more signal.
A short description of assay [8]: small-molecule microarray binders of probe aNog, primary screen, biochemical, biotinylated probe, 635/667 nm fluorescence (AID 1115).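 Note: probe is biotinylated aNog protein used at 0.15 µg/mL for 1 h at 4 C; z-score combines 667 nm fluorescence of each spot with its signal to noise.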 The conditions noted are these: higher = more signal.
The target in assay [9] is Torsin-1A-interacting protein 1 (Homo sapiens) (UniProt Q5JTV8). The assay is described as follows: LAP1 binders from COS7 cell lysate, primary screen, small-molecule microarray, 635/667 nm fluorescence (AID 1116). The conditions noted are these: COS7-hLAP1 lysate binding, 635 nm fluorescence, higher = more signal.
Chain of Torsin-1A-interacting protein 1 (Homo sapiens) (Q5JTV8 whole entry, looked up): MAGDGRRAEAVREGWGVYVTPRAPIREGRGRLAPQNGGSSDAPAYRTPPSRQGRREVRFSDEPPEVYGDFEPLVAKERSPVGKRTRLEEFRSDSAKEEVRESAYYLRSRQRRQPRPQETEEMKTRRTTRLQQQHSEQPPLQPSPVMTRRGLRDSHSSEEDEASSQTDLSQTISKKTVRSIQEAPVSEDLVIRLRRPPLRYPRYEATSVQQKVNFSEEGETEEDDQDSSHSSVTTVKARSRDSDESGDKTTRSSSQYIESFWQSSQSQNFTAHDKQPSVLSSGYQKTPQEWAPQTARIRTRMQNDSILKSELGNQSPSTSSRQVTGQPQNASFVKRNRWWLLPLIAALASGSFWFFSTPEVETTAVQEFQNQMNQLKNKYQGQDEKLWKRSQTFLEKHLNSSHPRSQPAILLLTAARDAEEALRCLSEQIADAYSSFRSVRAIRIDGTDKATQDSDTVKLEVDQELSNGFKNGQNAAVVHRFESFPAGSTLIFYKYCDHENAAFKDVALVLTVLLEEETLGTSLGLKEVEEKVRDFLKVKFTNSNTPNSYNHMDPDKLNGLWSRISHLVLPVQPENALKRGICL
Assay [10] deals with Alpha-bungarotoxin (Bungarus multicinctus) (UniProt P60615). The assay can be described thus: alpha-bungarotoxin binders on microarray, profiling panel, artefact control for SMM control protein annotation, biochemical, small-molecule microarray, Alexa647 label, 635/667 nm fluorescence (AID 1117). The conditions noted are these: alpha-BTX-A647 binding fluorescence, higher = more signal.
Chain of Alpha-bungarotoxin (Bungarus multicinctus) (P60615 whole entry, looked up): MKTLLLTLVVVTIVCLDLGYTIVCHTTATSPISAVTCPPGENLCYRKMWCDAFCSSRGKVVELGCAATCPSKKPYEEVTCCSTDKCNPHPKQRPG

The target in a further assay is Albumin (Bos taurus) (UniProt P02769). The assay is described as follows: bovine serum albumin binders on microarray, profiling panel, artefact control for SMM control protein annotation, biochemical, small-molecule microarray, Alexa647 label, 635/667 nm fluorescence (AID 1118).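 Note: score merges 667 nm emission intensity and signal-to-noise per printed compound spot.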 The conditions noted are these: BSA-A647 binding, fluorescence 635 nm, higher = more signal.
Chain of Albumin (Bos taurus) (P02769 whole entry, looked up): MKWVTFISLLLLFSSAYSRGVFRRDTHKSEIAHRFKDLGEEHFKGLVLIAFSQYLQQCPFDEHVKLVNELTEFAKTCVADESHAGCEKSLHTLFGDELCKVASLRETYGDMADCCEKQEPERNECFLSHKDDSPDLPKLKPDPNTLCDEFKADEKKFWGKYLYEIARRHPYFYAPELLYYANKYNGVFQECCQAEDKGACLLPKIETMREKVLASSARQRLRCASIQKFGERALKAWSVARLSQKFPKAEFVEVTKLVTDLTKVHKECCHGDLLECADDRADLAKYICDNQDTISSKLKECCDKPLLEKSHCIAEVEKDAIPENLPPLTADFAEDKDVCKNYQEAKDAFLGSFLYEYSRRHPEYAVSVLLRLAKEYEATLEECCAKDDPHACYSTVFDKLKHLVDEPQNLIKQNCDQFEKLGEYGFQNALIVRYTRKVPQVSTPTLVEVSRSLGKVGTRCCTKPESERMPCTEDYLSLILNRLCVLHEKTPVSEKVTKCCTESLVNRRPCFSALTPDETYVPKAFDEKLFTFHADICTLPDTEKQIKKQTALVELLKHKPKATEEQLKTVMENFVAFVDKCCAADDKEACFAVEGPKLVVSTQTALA

Assay [11] is described as follows: small-molecule microarray binders of probe aXIP, primary screen, biochemical, NeuroSMM set, 635/667 nm fluorescence (AID 1119).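 Note: probe is the protein aXip251-270 applied at 1 µg/mL to compound-printed slides; binding of probe to printed compounds measured as 667 nm fluorescence plus signal to noise.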 The conditions noted are these: higher = more signal, called active from +8 up or from −8 down.
Assay [12] can be described thus: small-molecule binders of probe aNOTCH3, primary screen, biochemical, small-molecule microarray, 635/667 nm fluorescence (AID 1120).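 Note: probe is a biotin-tagged antibody raised against NOTCH3 rather than NOTCH3 protein; score merges spot fluorescence near 667 nm with spot signal to noise.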 As to conditions: higher = more signal.
Assay [13] is described as follows: small-molecule binders of probe aNOTCH2, primary screen, biochemical, small-molecule microarray, 635/667 nm fluorescence (AID 1121).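 Note: score merges feature fluorescence read at 667 nm with its signal to noise.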 As to conditions: higher = more signal.
Assay [14] concerns the target Carbonic anhydrase 2 (Homo sapiens) (UniProt P00918). The assay can be described thus: CAII small-molecule binders, profiling panel, biochemical, small-molecule microarray, Alexa647-labelled CAII (AID 1122). The conditions noted are these: CAII-A647 binding fluorescence, higher = more signal.
Assay [15] in a line: COS7 lysate on small-molecule microarray, probe aHis, 635 nm (AID 1123).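 Note: z-score combines 667nm fluorescence intensity with signal-to-noise per printed compound spot.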 The conditions noted are these: COS7 cell lysate, fluorescence, higher = more signal.
Assay [16] in a line: compound binding in COS7 lysate, probe aLAP1, primary screen, cell lysate, small-molecule microarray (AID 1124).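 Note: lysate comes from COS7 cells expressing LAP1 and is applied at 0.3 µg/mL; score merges spot fluorescence near 667 nm with signal-to-noise over triplicate slides.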 As to conditions: probe aLAP1, fluorescence, higher = more signal.
A further assay concerns Sam68 (KHDRBS1). The assay is described as follows: Sam68 small-molecule binders, primary screen, biochemical, small-molecule microarray, 635 nm fluorescence (AID 1125).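 Note: score merges 667 nm channel intensity with signal to noise over triplicate slides.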 As to conditions: small-molecule microarray binding, higher = more signal.
Assay [17] relates to Chordin-like protein 2 (CHRDL2). The assay is described as follows: CHRDL2 small-molecule binders, primary screen, biochemical, small-molecule microarray, 635 nm fluorescence (AID 1126).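 Note: printed compound slides probed with Chrdl2 protein at 4 µg/mL for 1 h at 4 C; score merges 667 nm emission intensity with signal to noise over three replicate slides.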 The conditions noted are these: small-molecule microarray binding, fluorescence 635 nm; higher = more signal.
Assay [18] deals with Concanavalin-A (Canavalia ensiformis) (UniProt P02866). The assay can be described thus: ConA small-molecule binders, primary screen, artefact control for SMM control protein annotation, biochemical, small-molecule microarray, Alexa647 label, 635 nm (AID 1127).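 Note: z combines 667 nm emission intensity with signal-to-noise across three replicate slides.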 As to conditions: ConA-A647 binding fluorescence, higher = more signal.
Chain of Concanavalin-A (Canavalia ensiformis) (P02866 whole entry, looked up): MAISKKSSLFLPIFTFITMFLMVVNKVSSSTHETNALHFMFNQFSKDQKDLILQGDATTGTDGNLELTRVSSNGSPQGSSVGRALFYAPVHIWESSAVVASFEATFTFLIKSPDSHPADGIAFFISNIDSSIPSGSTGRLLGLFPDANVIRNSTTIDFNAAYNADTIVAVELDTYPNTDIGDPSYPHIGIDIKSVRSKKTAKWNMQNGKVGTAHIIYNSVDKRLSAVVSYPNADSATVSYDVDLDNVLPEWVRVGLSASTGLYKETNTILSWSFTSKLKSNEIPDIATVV

Active and inactive are the calls of the source.

As to `CCOC(=O)C1=CC[C@@H](c2ccccc2)N(S(=O)(=O)c2ccc(C)cc2)[C@H]1c1cccc(OC)c1`, the composite z-score in assay [1] came to 1.09; in assay [3], 0.177; in [4] it was 0.0295; in assay [5] it was 0.622; in assay [6], 0.0422; in assay [7], 0.0898. The composite z-score in assay [8] came to 0.266; in assay [9], 0.854; in assay [10], 1.3; with Albumin (Bos taurus), 0.909; in assay [12] it was 0.199; in [13] it was 0.137. For the same compound, the composite z-score in assay [14] was 0.422; in assay [15], 0.899; in [16] it was 0.0214; in the assay on Sam68 (KHDRBS1), 1.06; in [17] it was -0.0412; in assay [18], 0.913. Further, the z-score in assay [2] was -1.96. Also, the composite Z-score in assay [11] is 1.15 (inactive).
In the case of `C=CCN1C(=O)[C@]2(O[C@H](CCO)[C@@H]([Si](C)(C)c3ccc(OC)cc3)[C@@H]2C)c2cc(N3C(=O)COc4ccccc43)ccc21`, the composite z-score in assay [1] was 1.32; in [3], 0.181; in assay [4], 0.966; in assay [5], 0.325; in [6] it was -0.0134; in assay [7], -0.0858. Further, the composite z-score was 0.0599 in [8]; -0.0988 in assay [9]; 0.429 in assay [10]; 0.427 with Albumin (Bos taurus); 0.0039 in [12]; -0.175 in [13]. Also, the composite z-score in assay [14] was 0.418; in assay [15], 0.751; in assay [16], 0.78; in the assay with Sam68 (KHDRBS1), 0.804; in assay [17], -0.153; in assay [18], 0.919. The z-score in assay [2] was -5.2. For the same compound, in [11], the composite Z-score was 0.0421 (inactive).
As for `COc1ccc(C(O)C2C=CC3C(=O)N(c4ccccc4)C(=O)C3N2Nc2ccccc2)cc1` (stereo not given), the composite z-score in assay [1] was 1.39; in assay [3], -0.13; in [4], 0.553; in [5], 0.147; in assay [6] it was 0.0102; in assay [7], -0.0243. In addition, the composite z-score is 0.36 in assay [8]; 0.272 in assay [9]; 2.13 in [10]; 1.01 with Albumin (Bos taurus); 0.331 in assay [12]; -0.0501 in assay [13]. Moreover, the composite z-score in [14] was 0.781; in [15], 2.89; in [16], 0.326; in the assay on Sam68 (KHDRBS1), 1.17; in assay [17], -0.154; in [18] it was 1.14. Also, the z-score in assay [2] was -0.454. Further, in assay [11], the composite Z-score is -0.135 (inactive).
For the compound `O=C(O)[C@@H]1C[C@@H]2C(=O)N3CCC[C@H]3C(=O)N2[C@@H]1c1cccc(OCCO)c1`, the composite z-score in assay [1] is 1.49; in assay [3] it was 1.56; in [4] it was 1.69; in assay [5] it was 0.815; in [6] it was 0.94; in assay [7] it was 2.65. Further, the composite z-score was 3.05 in assay [8]; 3.85 in assay [9]; 2.99 in assay [10]; 0.778 in the assay with Albumin (Bos taurus); 1.56 in assay [12]; 1.07 in assay [13]. For the same compound, the composite z-score was found to be 0.849 in assay [14]; 4.04 in [15]; 1.04 in assay [16]; 1.33 with Sam68 (KHDRBS1); 1.11 in [17]; 1.24 in assay [18]. Besides, in assay [2], the z-score is -0.444. Further, the composite Z-score in [11] was 2.44 (inactive).
As for `CCOC(=O)C1=CCC(c2ccccc2)N(S(=O)(=O)c2ccc([N+](=O)[O-])cc2)C1` (stereo not given), the composite z-score is 0.992 in assay [1]; -0.276 in [3]; -0.36 in [4]; -0.0871 in assay [5]; -0.147 in assay [6]; 0.0048 in assay [7]. The composite z-score is -0.425 in [8]; 0.853 in assay [9]; -0.165 in [10]; 0.193 with Albumin (Bos taurus); -0.0077 in [12]; -0.108 in assay [13]. The composite z-score in assay [14] was 0.0862; in assay [15], 1.07; in [16], 0.173; with Sam68 (KHDRBS1), 0.439; in assay [17], 0.0332; in assay [18], -0.104. Also, in [2], the z-score is -1.93. In [11], the composite Z-score was -0.275 (inactive).
In the case of `O=C1OCC=C[C@H]2OC34C=CCN(c5ccc6ccccc6c5)C(=O)[C@H]3N(CCCCCO)C(=O)[C@@H]4[C@@H]12` (stereo not given in full), the composite z-score in assay [1] was 0.203; in assay [3] it was -2.05; in assay [4], -0.402; in assay [5], 0.239; in assay [6] it was -0.098; in assay [7], 0.151. For the same compound, the composite z-score was 0.244 in [8]; 1.35 in assay [9]; -0.0602 in assay [10]; 0.712 with Albumin (Bos taurus); -0.292 in assay [12]; -0.0176 in [13]. The composite z-score is 0.309 in assay [14]; 1.25 in assay [15]; -0.148 in [16]; -0.702 in the assay with Sam68 (KHDRBS1); -1.27 in assay [17]; -0.388 in assay [18]. In addition, the z-score in assay [2] is -0.078. Besides, in assay [11], the composite Z-score was -0.834 (inactive).
